From PubChem
HT1080NT lethal: qHTS for induction of synthetic lethality in tumor cells producing 2HG: qHTS for the HT-1080-NT fibrosarcoma cell line. HT-1080-NT fibrosarcoma viability, CellTiter-Glo ATP luminescence, 48 h. Potency, µM (top dose mostly 46.1 µM), without a hit: top-dose activity, negative = less viability, usual class: cytotoxic. 360,000 tested, 1.6% active. AID 686970, 2013;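 also: NT is the 2HG producing partner of a matched IDH1 knockdown line; 0% = DMSO-treated cells and -100% = media-only wells without cells; nearly all actives have a fitted effect of over 55% in size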
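HT-1080-NT fibrosarcoma cells (2HG-overproducing), 750 cells/well in RPMI with 5% FBS, dosed after 2 h and incubated 48 h at 37C. CellTiter-Glo luminescence normalized to DMSO and no-cell wells; concentration-response curves fitted and classed.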
KB-V1 MDR tox: qHTS assay for MDR1-selective chemotherapeutics: Primary screen using the drug-selected MDR subline cells KB-V1 | KB-V1 MDR cells viability, CellTiter-Glo, 72 h | Potency, µM (series often up to 46.1 µM), hits mostly cytotoxic | 400,000 tested, 3.4% active; also: % is scaled to controls: 0 for no effect and ±100 for the full control effect; nearly all actives have a fitted effect of over 60% in size
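Luminescent ATP read-out (CellTiter-Glo, 10 min) measures survival of drug-selected KB-V1 MDR cells after 72 h, 37 degrees C compound exposure. Medium: phenol-red-free DMEM, 10% FBS. Values from fitted concentration-response curves.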
SW480 rerep: A quantitative high throughput screen for small molecules that induce DNA re-replication in SW480 colon adenocarcinoma cells; AID 624297, 2012; SW480 DNA re-replication, Hoechst DNA content imaging, 48 h; 340,000 tested, 1.8% active; Potency, µM (titrated, usually from 46.1 µM), inactives show at the top dose re-replication activation, hits mostly activators; also: % of control where 0% means no effect; nearly all actives have a fitted effect of over 55% in size
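Treated cells incubate 48 hr (37 C, 5% CO2), are stained 40 min with Hoechst, and nuclear fluorescence is enumerated; a rise in nuclei with high DNA signal marks re-replication.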
MCF10A rereplic: A quantitative high throughput screen for small molecules that induce DNA re-replication in MCF 10a normal breast cells. MCF 10A DNA re-replication, Hoechst nuclear intensity, 48 h. Potency, µM (titrated, usually from 46.1 µM), inactives show top-dose activity, positive = re-replication, hits mostly activators. 350,000 tested, 2.9% active. AID 624296, 2012; also: % of control where 0% means no effect; nearly all actives have a fitted effect of over 50% in size
HT1080 IDH1KD tx: qHTS for induction of synthetic lethality in tumor cells producing 2HG: qHTS for the HT-1080-IDH1KD cell line; 360,000 tested, 2% active; Potency, µM (doses to about 46.1 µM), for inactives: at the highest dose activity, negative = toxicity, most hits filed as cytotoxic; AID 686971, 2013; HT-1080 IDH1 knockdown viability, ATP luminescence, 48 h;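 also: 0% = DMSO wells and -100% = cell-free medium wells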
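Using the IDH1-knockdown HT-1080 line run in the same batch and compound series as the NT line, viability after 48 h at 37 °C was determined by CellTiter-Glo luminescence and expressed as % activity.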
KB-3-1 tox: qHTS assay for MDR1-selective chemotherapeutics: Primary screen using the parental adenocarcinoma cell KB-3-1. Potency, µM (highest dose often 46.1 µM), usual class: cytotoxic. KB-3-1 viability, CellTiter-Glo ATP luminescence, 72 h. AID 1347075, 2019. 400,000 tested, 1.4% active; also: % is scaled to controls: 0 for no effect and ±100 for the full control effect; nearly all actives have a fitted effect of over 60% in size
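Cells are dispensed, compounds pinned in, plates held at 37 °C for 72 h, then CellTiter-Glo is added and luminescence read after 10 minutes. Cell line: parental KB-3-1 in phenol-red-free DMEM, 10% FBS.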
* = called active by the depositor; ! = not confirmed by another sample; [ ] = remark or other dose. The list is not random: actives were taken first. Their share in the collection is about 7.9%. Calls follow the shape of the dose curve; as a rule, active = well fitted curve in the direction sought with a large enough effect; inconclusive = small, poorly fitted or top-dose-only effect, or another doubt; inactive = no such curve, though single readings can be large; an effect the other way counts as inactive or inconclusive. Potency is read from the fitted curve at half-maximal effect.

Screening CCC(C)c1ccccc1N1CC(C(=O)NCCC2=CCCCC2)CC1=O (centres undefined) returned HT1080NT lethal -2%, KB-V1 MDR tox 23µM*, SW480 rerep 2%, MCF10A rereplic -5%, HT1080 IDH1KD tx 1% and KB-3-1 tox inactive.
`CC(C)(C)c1cc(NCc2ccccn2)n2ncc(-c3ccccc3)c2n1` gave HT1080NT lethal inconclusive, KB-V1 MDR tox inconclusive, SW480 rerep -24%, MCF10A rereplic inconclusive, HT1080 IDH1KD tx 21µM* and KB-3-1 tox inactive.
For Cc1cc2ncc(-c3ccccc3)nc2cc1C the results were HT1080NT lethal -1%, KB-V1 MDR tox inactive, SW480 rerep inconclusive, MCF10A rereplic -2%, HT1080 IDH1KD tx 2% and KB-3-1 tox inactive.
For Cn1c(=O)c2c(nc(N3CCN(c4ccccn4)CC3)n2Cc2ccc(Cl)cc2Cl)n(C)c1=O the results were HT1080NT lethal 8%, KB-V1 MDR tox 0.65µM*, SW480 rerep -6%, MCF10A rereplic 0%, HT1080 IDH1KD tx 25% and KB-3-1 tox inactive.
CCOC(=O)[C@]12CCCC=C1N(Cc1cccc3ccccc13)C(=O)[C@H](CC(=O)N1CCC(c3ccccc3)CC1)C2 was read as HT1080NT lethal 2%, KB-V1 MDR tox inactive, HT1080 IDH1KD tx -3% and KB-3-1 tox inactive.
`C/C(Cn1nnc([N+](=O)[O-])n1)=N\NC(=O)c1ccccc1O` gave HT1080NT lethal inconclusive, KB-V1 MDR tox inactive, SW480 rerep 19%, MCF10A rereplic -1%, HT1080 IDH1KD tx inconclusive and KB-3-1 tox inactive.
Screening O=C1/C(=C\c2ccc([N+](=O)[O-])cc2)CCc2ccccc21 returned HT1080NT lethal -5%, KB-V1 MDR tox inactive, SW480 rerep -2%, MCF10A rereplic 0%, HT1080 IDH1KD tx -2% and KB-3-1 tox inactive.
For CCCNC(=O)C1CCN(c2ccc(S(=O)(=O)N3CCOCC3)cc2Cl)CC1 the results were HT1080NT lethal 5%, KB-V1 MDR tox inconclusive, SW480 rerep 1%, MCF10A rereplic 2%, HT1080 IDH1KD tx 3% and KB-3-1 tox inactive.
Screening CN(C)c1ccc(S(=O)(=O)NCC(=O)NCCC2=CCCCC2)cc1[N+](=O)[O-] returned HT1080NT lethal -2%, KB-V1 MDR tox 18µM*, SW480 rerep 0%, MCF10A rereplic -3%, HT1080 IDH1KD tx 2% and KB-3-1 tox inactive.
For CC(/C=N/NC(=O)Cc1cccs1)=C\c1ccccc1 the results were HT1080NT lethal 22%, KB-V1 MDR tox inactive, SW480 rerep 21%, MCF10A rereplic inconclusive, HT1080 IDH1KD tx 16% and KB-3-1 tox inactive.
Screening Cc1ccc(S(=O)(=O)c2nnn3c2nc(N2CCOCC2)c2sccc23)cc1C returned KB-V1 MDR tox inactive and KB-3-1 tox inactive.
Screening CCn1c(SCC(=O)Nc2ccc3c(c2)OCO3)nnc1-c1cnccn1 returned HT1080NT lethal -4%, KB-V1 MDR tox 21µM*, SW480 rerep -11%, MCF10A rereplic -1%, HT1080 IDH1KD tx -7% and KB-3-1 tox inactive.
`COc1cc(NC(=O)Nc2cccc(Cl)c2)c(OC)cc1NC(=O)CN1CCCCC1` gave HT1080NT lethal inconclusive, KB-V1 MDR tox inconclusive, SW480 rerep inconclusive, MCF10A rereplic inconclusive, HT1080 IDH1KD tx 21µM* and KB-3-1 tox inconclusive.
Cn1c(=O)c2cc(NC(=O)CC(C)(C)C)ccc2n1-c1ccccc1F was read as HT1080NT lethal inconclusive, KB-V1 MDR tox inactive, HT1080 IDH1KD tx 22% and KB-3-1 tox inactive.
CC(Oc1ccc(Br)cc1)C(=O)Nc1cc(Cl)ccc1N1CCN(C)CC1 (centres undefined) was read as HT1080NT lethal 13µM*, KB-V1 MDR tox inconclusive, SW480 rerep inconclusive, MCF10A rereplic inconclusive, HT1080 IDH1KD tx 21µM* and KB-3-1 tox inconclusive.
O=C(NCc1ccc2c(c1)OCO2)NC1CCCCC1 was read as HT1080NT lethal 10%, KB-V1 MDR tox inactive, SW480 rerep 1%, MCF10A rereplic 0%, HT1080 IDH1KD tx 13% and KB-3-1 tox inactive.
O=C(Nc1ccc(Cn2cccn2)cc1)c1ccc(COc2ccccc2Br)cc1 was read as HT1080NT lethal inconclusive, KB-V1 MDR tox 18µM*, SW480 rerep inconclusive, MCF10A rereplic inconclusive, HT1080 IDH1KD tx inconclusive and KB-3-1 tox 9.2µM*.
For NC(=O)c1ccc(NC(=O)COc2ccc([N+](=O)[O-])cc2Cl)cc1 the results were HT1080NT lethal -6%, KB-V1 MDR tox inactive, SW480 rerep -16%, MCF10A rereplic 4%, HT1080 IDH1KD tx -1% and KB-3-1 tox inactive.
Screening Cc1ccc(Sc2ncccc2C(=O)N(C)Cc2cccs2)c(C)c1 returned HT1080NT lethal -12%, KB-V1 MDR tox inconclusive, SW480 rerep -1%, MCF10A rereplic 13%, HT1080 IDH1KD tx -5% and KB-3-1 tox inactive.
`N=c1c(C(=O)NC2CCCCC2)cc2c(=O)n3ccccc3nc2n1Cc1ccco1` gave HT1080NT lethal -6%, KB-V1 MDR tox inactive, SW480 rerep 21µM*, MCF10A rereplic inconclusive, HT1080 IDH1KD tx 6% and KB-3-1 tox inactive.
For CCc1ccc(NC(=O)CN(c2ccc(C)cc2)S(=O)(=O)c2cccs2)cc1 the results were KB-V1 MDR tox inactive and KB-3-1 tox inactive.
CCCCC[C@H](C)N1C[C@H](COCc2ccccc2)Oc2cc(N3CCC[C@H]3CO)ccc2S1(=O)=O was read as HT1080NT lethal inconclusive, KB-V1 MDR tox inconclusive, HT1080 IDH1KD tx inconclusive and KB-3-1 tox inactive.
`CCOc1ccccc1OCC(=O)Nc1ccc(S(=O)(=O)Nc2nc(C)cc(C)n2)cc1` gave HT1080NT lethal -19%, KB-V1 MDR tox 18µM*, SW480 rerep -6%, MCF10A rereplic 16%, HT1080 IDH1KD tx -8% and KB-3-1 tox inactive.
CCOC(=O)N1CCN(C(=O)C2CCCN(S(=O)(=O)c3ccc(F)cc3)C2)CC1 (centres undefined) was read as HT1080NT lethal 29%, KB-V1 MDR tox inactive, SW480 rerep -10%, MCF10A rereplic -3%, HT1080 IDH1KD tx 2% and KB-3-1 tox inactive.
COc1cccc(C(=O)C(=O)c2cccc(OC)c2OC)c1OC was read as HT1080NT lethal 1%, KB-V1 MDR tox inactive, SW480 rerep -7%, MCF10A rereplic 1%, HT1080 IDH1KD tx 3% and KB-3-1 tox inactive.
For CC(=O)Nc1ccc(NC(=O)CCN2C(=O)c3ccccc3C2=O)cc1 the results were HT1080NT lethal 2%, KB-V1 MDR tox inactive, SW480 rerep -38%, MCF10A rereplic 0.58µM*, HT1080 IDH1KD tx 0% and KB-3-1 tox inactive.
For O=C(Cn1cc(COc2ccc3ccccc3c2)nn1)NS(=O)(=O)c1cccc(OC(F)F)c1 the results were HT1080NT lethal 1%, KB-V1 MDR tox inactive, HT1080 IDH1KD tx 11% and KB-3-1 tox inactive.
